# Laboratory results: the supplement of paper PMC11732987, “Enantioselective OTUD7B fragment discovery through chemoproteomics screening and high-throughput optimisation” (Communications Chemistry, 2025)
# A number with no mark means an inactive call.
# Key:
# Experiment in all cases: log2 ratio of Biotin-Ahx-Ub-VS probe labelling (fragment/DMSO); higher = less target engagement (more negative = stronger competition), active = hit call of the paper (q ≤ 0.05, log2 ratio ≤ -1)
# Conditions in all cases: compound concentration: 200 uM; treatment time: 3 h
# [1] = target: T1, OTUD6B (UniProt Q8N6M0)
# T1 sequence (whole entry): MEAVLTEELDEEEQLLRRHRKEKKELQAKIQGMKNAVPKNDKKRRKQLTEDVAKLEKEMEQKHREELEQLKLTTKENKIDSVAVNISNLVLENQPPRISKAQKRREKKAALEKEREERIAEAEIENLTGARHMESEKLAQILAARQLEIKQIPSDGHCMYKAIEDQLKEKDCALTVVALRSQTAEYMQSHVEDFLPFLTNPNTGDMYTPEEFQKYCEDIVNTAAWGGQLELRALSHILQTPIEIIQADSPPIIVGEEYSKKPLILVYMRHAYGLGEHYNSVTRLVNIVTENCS
# Procedure, shortened: (§1)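 Triplicate samples of HEK293T lysate, 495 µg each, received fragment at 200 µM or vehicle for 3 h, followed by Biotin-Ahx-Ub-VS (0.5 µM final) for 1 h. After NeutrAvidin enrichment of labelled DUBs and LysC/trypsin digestion, peptides were run by diaPASEF LC-MS/MS. The values are average log2 fragment/vehicle ratios from global-median-normalised Spectronaut label-free quantities, tested by unpaired t-test on proteins having ≥2 unique peptides.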
# [2] = target: T2, OTUD7B (UniProt Q6GQQ9)
# T2 sequence (whole entry): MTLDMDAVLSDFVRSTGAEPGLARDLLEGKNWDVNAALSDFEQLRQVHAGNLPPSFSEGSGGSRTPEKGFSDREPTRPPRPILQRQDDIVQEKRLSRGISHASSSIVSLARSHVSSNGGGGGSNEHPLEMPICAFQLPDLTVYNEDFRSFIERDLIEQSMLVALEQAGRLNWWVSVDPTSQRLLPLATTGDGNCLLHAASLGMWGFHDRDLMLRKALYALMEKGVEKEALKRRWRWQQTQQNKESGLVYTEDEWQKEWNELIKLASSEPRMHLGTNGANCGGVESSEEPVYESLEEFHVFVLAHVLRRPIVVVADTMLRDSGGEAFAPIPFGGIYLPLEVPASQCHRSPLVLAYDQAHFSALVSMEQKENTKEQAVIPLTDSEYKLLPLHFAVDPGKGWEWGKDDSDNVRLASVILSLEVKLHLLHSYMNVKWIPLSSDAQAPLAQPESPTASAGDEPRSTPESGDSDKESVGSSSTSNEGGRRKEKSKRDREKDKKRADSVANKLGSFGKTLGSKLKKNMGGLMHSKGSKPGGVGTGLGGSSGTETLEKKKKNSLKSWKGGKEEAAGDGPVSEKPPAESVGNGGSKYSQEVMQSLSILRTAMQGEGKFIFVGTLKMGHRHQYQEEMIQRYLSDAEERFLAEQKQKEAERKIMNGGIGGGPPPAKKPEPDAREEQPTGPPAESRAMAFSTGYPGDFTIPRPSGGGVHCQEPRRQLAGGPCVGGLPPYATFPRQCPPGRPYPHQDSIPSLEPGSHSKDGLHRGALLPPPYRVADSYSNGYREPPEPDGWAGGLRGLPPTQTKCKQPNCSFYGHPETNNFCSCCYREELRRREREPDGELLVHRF
# Procedure, shortened: as §1
# [3] = target: PRPF8 (UniProt Q6P2Q9)
# Procedure, shortened: as §1
# [4] = target: T3, PSMD7 (UniProt P51665)
# T3 sequence (whole entry): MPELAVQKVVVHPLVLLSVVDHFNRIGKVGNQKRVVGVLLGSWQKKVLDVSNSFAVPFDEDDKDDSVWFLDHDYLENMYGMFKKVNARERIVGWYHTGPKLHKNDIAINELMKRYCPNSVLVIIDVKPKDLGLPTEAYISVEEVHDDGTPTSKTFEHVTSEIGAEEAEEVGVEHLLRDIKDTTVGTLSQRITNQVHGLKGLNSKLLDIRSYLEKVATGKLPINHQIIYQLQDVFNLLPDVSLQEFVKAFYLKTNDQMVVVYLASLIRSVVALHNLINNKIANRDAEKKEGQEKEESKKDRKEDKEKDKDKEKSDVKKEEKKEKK
# Procedure, shortened: as §1
# [5] = target: UCHL1 (UniProt P09936)
# Procedure, shortened: as §1
# [6] = target: T4, UCHL3 (UniProt P15374)
# T4 sequence (whole entry): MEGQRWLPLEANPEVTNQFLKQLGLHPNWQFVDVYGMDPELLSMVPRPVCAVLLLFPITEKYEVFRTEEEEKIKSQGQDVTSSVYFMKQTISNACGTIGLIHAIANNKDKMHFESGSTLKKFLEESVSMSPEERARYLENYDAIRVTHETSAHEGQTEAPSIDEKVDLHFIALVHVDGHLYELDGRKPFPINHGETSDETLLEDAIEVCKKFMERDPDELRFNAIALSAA
# Procedure, shortened: as §1
# [7] = target: T5, UCHL5 (UniProt Q9Y5K5)
# T5 sequence (whole entry): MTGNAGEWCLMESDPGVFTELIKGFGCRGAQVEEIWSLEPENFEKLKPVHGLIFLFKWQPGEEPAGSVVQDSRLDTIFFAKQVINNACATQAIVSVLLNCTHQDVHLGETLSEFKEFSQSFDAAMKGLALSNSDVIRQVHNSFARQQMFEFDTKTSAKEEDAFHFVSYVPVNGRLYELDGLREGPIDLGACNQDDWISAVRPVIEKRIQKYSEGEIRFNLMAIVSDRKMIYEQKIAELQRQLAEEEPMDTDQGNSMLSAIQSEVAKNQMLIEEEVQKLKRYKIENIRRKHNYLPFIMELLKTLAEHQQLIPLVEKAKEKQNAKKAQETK
# Procedure, shortened: as §1
# [8] = target: USP10 (UniProt Q14694)
# Procedure, shortened: as §1
# [9] = target: T6, USP15 (UniProt Q9Y4E8)
# T6 sequence (whole entry): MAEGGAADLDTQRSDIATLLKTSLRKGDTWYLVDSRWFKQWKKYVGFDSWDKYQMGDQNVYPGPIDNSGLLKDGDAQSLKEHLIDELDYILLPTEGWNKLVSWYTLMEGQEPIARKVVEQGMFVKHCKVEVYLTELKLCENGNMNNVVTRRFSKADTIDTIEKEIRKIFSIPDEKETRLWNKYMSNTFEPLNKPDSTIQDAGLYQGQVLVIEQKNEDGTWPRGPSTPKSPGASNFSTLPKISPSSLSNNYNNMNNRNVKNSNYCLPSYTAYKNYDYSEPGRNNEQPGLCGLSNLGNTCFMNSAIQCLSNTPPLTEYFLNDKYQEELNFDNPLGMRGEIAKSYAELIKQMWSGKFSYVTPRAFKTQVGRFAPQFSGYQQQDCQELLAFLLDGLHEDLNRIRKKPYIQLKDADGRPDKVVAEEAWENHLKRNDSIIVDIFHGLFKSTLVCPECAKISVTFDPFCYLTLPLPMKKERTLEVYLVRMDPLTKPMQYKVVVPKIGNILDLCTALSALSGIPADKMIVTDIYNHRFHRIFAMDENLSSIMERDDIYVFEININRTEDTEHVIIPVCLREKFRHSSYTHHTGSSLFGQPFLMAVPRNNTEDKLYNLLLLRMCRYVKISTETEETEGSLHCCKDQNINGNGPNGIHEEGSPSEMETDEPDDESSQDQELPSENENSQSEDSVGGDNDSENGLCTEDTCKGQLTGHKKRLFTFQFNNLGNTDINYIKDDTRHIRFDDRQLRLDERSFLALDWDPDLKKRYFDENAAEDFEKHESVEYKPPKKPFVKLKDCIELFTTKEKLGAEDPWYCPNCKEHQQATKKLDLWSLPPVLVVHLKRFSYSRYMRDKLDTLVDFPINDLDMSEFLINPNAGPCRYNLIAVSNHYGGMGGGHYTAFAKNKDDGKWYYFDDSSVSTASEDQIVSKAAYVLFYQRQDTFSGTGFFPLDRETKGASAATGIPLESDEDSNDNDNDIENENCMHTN
# Procedure, shortened: as §1
# [10] = target: USP16 (UniProt Q9Y5T5)
# Procedure, shortened: as §1
# Sequence of USP10 (Q14694 whole entry): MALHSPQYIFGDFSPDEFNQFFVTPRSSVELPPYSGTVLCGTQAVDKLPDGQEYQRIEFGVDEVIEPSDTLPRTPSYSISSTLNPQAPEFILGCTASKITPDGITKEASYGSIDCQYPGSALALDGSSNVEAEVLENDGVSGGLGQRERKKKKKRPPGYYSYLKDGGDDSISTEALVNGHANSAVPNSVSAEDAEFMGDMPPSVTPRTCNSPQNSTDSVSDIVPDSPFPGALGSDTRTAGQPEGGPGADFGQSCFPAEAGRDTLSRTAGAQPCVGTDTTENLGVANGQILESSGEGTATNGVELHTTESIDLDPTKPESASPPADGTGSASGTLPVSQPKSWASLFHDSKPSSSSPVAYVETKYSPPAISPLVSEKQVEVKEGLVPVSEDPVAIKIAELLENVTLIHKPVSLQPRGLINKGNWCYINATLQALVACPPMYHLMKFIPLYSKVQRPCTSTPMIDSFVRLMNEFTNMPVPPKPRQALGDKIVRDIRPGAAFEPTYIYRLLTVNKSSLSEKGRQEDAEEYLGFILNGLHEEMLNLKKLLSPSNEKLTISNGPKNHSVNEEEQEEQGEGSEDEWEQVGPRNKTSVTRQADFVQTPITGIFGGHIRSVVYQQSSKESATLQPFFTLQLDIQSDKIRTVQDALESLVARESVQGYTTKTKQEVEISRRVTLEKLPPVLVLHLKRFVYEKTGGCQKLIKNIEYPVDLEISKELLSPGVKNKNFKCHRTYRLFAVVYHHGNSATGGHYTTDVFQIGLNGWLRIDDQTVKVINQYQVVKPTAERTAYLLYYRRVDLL
# Sequence of UCHL1 (P09936 whole entry, looked up): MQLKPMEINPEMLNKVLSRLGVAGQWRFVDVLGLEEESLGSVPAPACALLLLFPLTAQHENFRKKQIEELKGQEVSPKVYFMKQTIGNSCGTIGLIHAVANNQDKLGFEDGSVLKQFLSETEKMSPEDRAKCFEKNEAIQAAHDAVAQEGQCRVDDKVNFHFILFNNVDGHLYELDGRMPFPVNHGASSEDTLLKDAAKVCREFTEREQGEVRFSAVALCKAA
# Sequence of USP16 (Q9Y5T5 whole entry, looked up): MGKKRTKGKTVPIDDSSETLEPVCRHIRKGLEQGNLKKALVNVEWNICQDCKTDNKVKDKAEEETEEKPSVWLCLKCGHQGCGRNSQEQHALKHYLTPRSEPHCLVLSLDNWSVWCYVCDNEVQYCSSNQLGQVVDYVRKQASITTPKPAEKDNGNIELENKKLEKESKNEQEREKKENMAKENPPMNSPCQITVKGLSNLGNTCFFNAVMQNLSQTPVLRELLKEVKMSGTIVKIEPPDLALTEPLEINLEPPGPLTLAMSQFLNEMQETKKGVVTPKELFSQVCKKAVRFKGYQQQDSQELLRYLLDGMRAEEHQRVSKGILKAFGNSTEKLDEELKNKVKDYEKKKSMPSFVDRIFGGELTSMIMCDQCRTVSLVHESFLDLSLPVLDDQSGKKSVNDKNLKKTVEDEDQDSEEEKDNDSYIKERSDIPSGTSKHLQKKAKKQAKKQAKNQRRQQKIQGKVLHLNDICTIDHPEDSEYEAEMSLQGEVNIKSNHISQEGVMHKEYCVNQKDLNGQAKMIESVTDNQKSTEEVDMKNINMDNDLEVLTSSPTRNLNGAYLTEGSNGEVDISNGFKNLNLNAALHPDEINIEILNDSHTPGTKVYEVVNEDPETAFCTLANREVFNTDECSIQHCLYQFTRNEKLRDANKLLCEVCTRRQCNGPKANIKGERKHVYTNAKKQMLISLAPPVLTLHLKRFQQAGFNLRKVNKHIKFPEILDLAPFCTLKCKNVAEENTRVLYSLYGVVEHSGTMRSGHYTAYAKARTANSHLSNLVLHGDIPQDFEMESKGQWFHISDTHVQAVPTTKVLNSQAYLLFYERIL
smiles,measurement,setting,value
O=C(CCl)N1CCOC2(CCC2)CC1,log2 ratio of Biotin-Ahx-Ub-VS probe labelling,[1],-0.0124
same,log2 ratio of Biotin-Ahx-Ub-VS probe labelling,[2],-0.961
same,log2 ratio of Biotin-Ahx-Ub-VS probe labelling,[3],-0.071
same,log2 ratio of Biotin-Ahx-Ub-VS probe labelling,[4],-0.283
same,log2 ratio of Biotin-Ahx-Ub-VS probe labelling,[5],-1.35 (active)
same,log2 ratio of Biotin-Ahx-Ub-VS probe labelling,[6],0.146
same,log2 ratio of Biotin-Ahx-Ub-VS probe labelling,[7],-0.0451
same,log2 ratio of Biotin-Ahx-Ub-VS probe labelling,[8],-0.118
same,log2 ratio of Biotin-Ahx-Ub-VS probe labelling,[9],-0.447
same,log2 ratio of Biotin-Ahx-Ub-VS probe labelling,[10],0.117
